Assay outcomes from PubChem.
KDM4E inh: JMJD2E (human) inhibition; AID 2147; B2RXH2; JMJD2E catalytic domain, FDH-coupled NADH fluorescence (FDH is formaldehyde dehydrogenase); Potency, µM (top dose mostly 57.1 µM), without a hit: at the highest dose activity change, negative = inhibition, usual class: inhibitors; 1.6% of 230,000 active; active = well fitted inhibition curve with a large enough effect, not every such curve was filed as active; inconclusive = small, poorly fitted or top-dose-only effect, or another doubt; inactive = no such curve, though single readings can be large or run the other way;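 note: 0% = wells with enzyme and -100% = buffer wells without enzyme; nearly all actives have a fitted effect of over 50% in size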
PKM2 activator: activators of human pyruvate kinase M2. Potency, µM (series often up to 57.5 µM), inactives show at the highest dose activation, actives largely listed as activators. AID 1631. 0.34% of 260,000 active. P14618. purified PKM2, Kinase-Glo ATP luminescence, activation; response scale: 0% is enzyme alone, no compound; note: nearly all actives have a fitted effect of over 55% in size
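ATP formation by purified human PK-M2, quantified via coupled luciferase luminescence after 1 h at room temperature with 0.1 mM ADP and 0.5 mM PEP final.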
BLM helicase inh: blocks DNA unwinding by human BLM helicase; Potency, µM (titrated, usually from 56.1 µM), for the others: at the top dose activity change, negative = inhibition, most hits filed as inhibitors; 0.2% of 350,000 active; AID 2528; recombinant BLM DNA unwinding, fluorescence dequenching; P54132;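 note: plate controls were vehicle for no effect and no enzyme for full effect; nearly all actives have a fitted effect of over 35% in size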
APE1 inh: inhibitors of human APE1 endonuclease; recombinant APE1, TAMRA/BHQ-2 abasic DNA cleavage fluorescence; 0.35% of 350,000 active; Potency, µM (top dose mostly 65.8 µM), for the others: at the top dose activity change, negative = inhibition, hits mostly inhibitors; P27695;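 note: plate controls were vehicle for no effect and reference inhibitor for full effect; nearly all actives have a fitted effect of over 55% in size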
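Endonuclease cleavage of a quenched abasic-site DNA duplex (50 nM) by APE1 (0.75 nM) was tracked by TAMRA dequenching. Compounds were preincubated with enzyme 15 min at room temperature; data normalized to buffer-only and DMSO wells plus NSC13755 control.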
RECQ1 inh: inhibitors of human RECQ1 DNA helicase | P46063 | RECQ1 DNA unwinding, red fluorescence kinetic read | Potency, µM (doses to about 57.3 µM), for inactives: at the highest dose activity, negative = inhibition, actives largely listed as inhibitors | 0.54% of 240,000 active;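 note: plate controls were vehicle for no effect and no enzyme for full effect; nearly all actives have a fitted effect of over 30% in size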
Target sequence (P46063 whole entry, looked up): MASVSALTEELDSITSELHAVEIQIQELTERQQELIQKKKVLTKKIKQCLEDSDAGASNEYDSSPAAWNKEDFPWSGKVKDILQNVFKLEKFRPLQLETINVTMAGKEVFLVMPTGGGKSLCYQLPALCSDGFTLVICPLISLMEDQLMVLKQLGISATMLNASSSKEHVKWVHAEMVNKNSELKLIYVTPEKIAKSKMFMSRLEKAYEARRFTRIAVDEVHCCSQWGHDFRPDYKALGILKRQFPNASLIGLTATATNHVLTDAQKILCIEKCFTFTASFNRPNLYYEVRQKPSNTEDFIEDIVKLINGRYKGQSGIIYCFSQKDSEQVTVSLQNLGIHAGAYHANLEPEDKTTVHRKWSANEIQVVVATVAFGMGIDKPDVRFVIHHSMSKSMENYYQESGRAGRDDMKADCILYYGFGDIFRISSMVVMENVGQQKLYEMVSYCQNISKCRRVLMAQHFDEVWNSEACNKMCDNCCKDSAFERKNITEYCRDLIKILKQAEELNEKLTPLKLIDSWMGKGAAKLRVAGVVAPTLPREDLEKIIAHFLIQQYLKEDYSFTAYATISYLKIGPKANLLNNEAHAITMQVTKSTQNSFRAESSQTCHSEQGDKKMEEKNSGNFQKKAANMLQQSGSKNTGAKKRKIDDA
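50 nM RECQ1T1 preincubated 15 min with compound in Tris pH 8.0 buffer with MgCl2, DTT, Tween-20 and 2.5 ug/ml poly(dI-dC); started with 200 nM TAMRA/BHQ-2 forked duplex and 2 mM ATP. Unwinding read as fluorescence (525/598 nm), two reads 2 h apart.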
Active calls of the source: *; i = inactive; u = inconclusive; x = no result given; ! = repeats disagree; [ ] = remark or other dose. Shown is part of a subset that was picked to be rich in hits. Unless noted, calls come from the whole dose curve; as a rule, active = well fitted curve in the direction sought with a large enough effect; inconclusive = small, poorly fitted or top-dose-only effect, or another doubt; inactive = no such curve, though single readings can be large; an effect the other way counts as inactive or inconclusive. Unless noted, % is set by controls: 0 for no effect and ±100 for the full control effect; potency is the fitted concentration of half-maximal effect.

SMILES	KDM4E inh	PKM2 activator	BLM helicase inh	APE1 inh	RECQ1 inh
CCN1C(=O)/C(=C\c2ccc([N+](=O)[O-])s2)C(=O)NC1=S	2.51µM*	15.4%	u	u	u
Cc1ccc(-n2sc3ccccc3c2=O)cc1	28.2µM*	-63.1%	-0.9%	4.5%	-1.1%
c1nc[n]([Sn]([CH]2CCCCC2)([CH]2CCCCC2)[CH]2CCCCC2)n1	x	x	-0.1%	-3.0%	-6.2%
COc1ccc(OC)c([C@@H](O)[C@H](C)N)c1	x	x	x	0.9%	x
NC(Cc1ccc(N(CCCl)CCCl)cc1)C(=O)O (stereo unspecified)	20µM*!	x	-14.8%	-3.2%	-8.9%
COc1ccc(CCn2c(O)c(/C=N/NC(=O)c3ccncc3)c(=O)[nH]c2=O)cc1OC	10µM*	-3.6%	-11.6%	-3.8%	-11.6%
COc1ccc(CN2C(=O)NC(=O)/C(=C/c3ccc([N+](=O)[O-])o3)C2=O)cc1	-12.8%	5.0%	u	u	10µM*
CSc1ncc(/C=C2/C(=O)NC(=O)N(C3CCCCC3)C2=O)cn1	22.4µM*	21.9%	-3.8%	-7.0%	-3.7%
Clc1nc(Cl)nc(Cl)n1	x	x	x	17.2%	0.5%
O=C(N/N=C/c1c(O)n(-c2ccccc2)c(=S)[nH]c1=O)c1ccccc1	28.2µM*	1.0%	-7.2%	4.3%	-2.2%
COc1ccc(OC)c(N2C(=O)/C(=C/c3ccco3)C(=O)NC2=S)c1	x	x	1.58µM*	0.0947µM*	x
COc1ccc(CCn2c(O)c(C=NCc3cccnc3)c(=O)[nH]c2=O)cc1OC	4.6%	2.5%	1.7%	4.3%	-7.8%
CCCCn1c(O)c(/C=N/NC(=O)c2ccncc2)c(=O)[nH]c1=S	u	-0.6%	-1.9%	-2.2%	u
Clc1ccc(C(c2ccc(Cl)cc2)C(Cl)Cl)cc1	x	x	x	1.9%	-10.2%
c1c[nH]cn1	x	x	x	13.9%	8.9%
Cc1ccc(/C=C2/C(=O)NC(=O)N(Cc3ccc(F)cc3)C2=O)o1	-1.5%	19.6%	-1.0%	14.1%	5.7%
CN1C(=O)C(=Cc2coc3ccccc3c2=O)C(=O)N(C)C1=O	-11.3%	-2.1%	-3.4%	1.5%	-3.1%
Cc1ccc(N2C(=O)NC(=O)/C(=C\c3cc(C)n(-c4ccc(C(=O)O)cc4)c3C)C2=O)cc1	x	x	-3.7%	2.2%	x
Nc1ccc([As](=O)(O)O)cc1	12.6µM*	-12.4%	-2.0%	-1.4%	12.5%
COC(=O)[C@@H]1[C@H]2CC[C@@H](C[C@H]1OC(=O)c1ccccc1)N2C	x	x	x	-3.3%	x
CC(=O)C(O)C(c1ccccc1)c1c(O)c2ccccc2oc1=O (stereo unspecified)	x	x	-1.0%	-0.9%	-6.2%
O=C1NC(=O)C(=Cc2coc3ccc(O)cc3c2=O)C(=O)N1	17.8µM*	31.6µM*	-8.7%	-2.8%	5.7%
O=C1OC(=O)C2C3CCC(O3)C12 (stereo unspecified)	22.4µM*!	x	2.0%	-9.5%	-7.4%
CCOC(=O)N1CCN(/[N+]([O-])=N/Oc2ccc([N+](=O)[O-])cc2[N+](=O)[O-])CC1C (stereo unspecified)	x	x	0.7%	19.1%	0.7%
C=CC1CC=CCC1 (stereo unspecified)	x	x	x	-2.3%	-7.2%
SMILES	KDM4E inh	PKM2 activator	BLM helicase inh	APE1 inh	RECQ1 inh
CN[C@@H](C)[C@H](O)c1ccccc1	3.55µM*	x	u	1.6%	-3.9%
O=C1NC(=O)C(=Cc2ccc(Sc3ccccc3)o2)C(=O)N1	u	20µM*	-3.5%	22.0%	-1.1%
COCCCn1c(N)c(C(=O)OCCOC)c2nc3ccccc3nc21	u	0.6%	-1.2%	-5.5%	8.4%
CN(C(=O)Cc1ccc(Cl)c(Cl)c1)C(CN1CCCC1)c1cccc(N=C=S)c1 (stereo unspecified)	x	x	x	3.6%	-3.1%
O=C(N/N=C/c1c(O)n(Cc2ccccc2)c(=O)[nH]c1=O)c1ccncc1	20µM*	2.2%	-2.7%	4.0%	-2.9%
CCC12CCN(C)CC1Oc1c(C)cccc12 (stereo unspecified)	x	x	x	12.0%	x
CN1/C(=C\C=C\C2=[N+](C)c3ccc4ccccc4c3C2(C)C)C(C)(C)c2ccccc21	-1.1%	-34.3%	31.6µM*	28.2µM*	28.2µM*
CSc1ncc(/C=C2/C(=O)NC(=O)N(C)C2=O)cn1	25.1µM*	-3.9%	-1.1%	-4.1%	u
[CH3][Hg][Cl]	x	x	x	14.1%	11.0%
O=C1NC(=O)N(c2ccc3c(c2)OCO3)C(=O)/C1=C/c1cccs1	-26.2%	11.2µM*	-11.0%	-2.2%	-3.2%
Fc1ccc(CNCCc2ccccc2)cc1	31.6µM*	-1.6%	3.0%	-3.7%	-0.4%
COc1cc2c(cc1O)C[C@H]1c3c(cc(OC)c(O)c3-2)CCN1C	u	x	-22.6%	u	25.1µM*
O=C(N/N=C/c1c(O)n(-c2ccccc2)c(=O)[nH]c1=O)c1ccncc1	u	1.8%	-4.7%	2.3%	3.7%
CN(C)C1C(=O)C(C(N)=O)=C(O)[C@@]2(O)C(=O)C3=C(O)c4c(O)cccc4[C@@](C)(O)C3CC12 (stereo partly specified)	2.51µM*	x	-7.8%	1.2%	-1.0%
ClC(Cl)C(Cl)Cl	x	x	x	0.3%	11.0%
O=C(Cl)C(Cl)(Cl)Cl	x	x	x	-5.3%	6.0%
CC1(C)Cc2c(sc3nc4n(-c5ccccc5)c(=O)c(CCC(=O)O)nn4c(=O)c23)CO1	31.6µM*	-10.3%	-5.5%	-0.4%	-5.9%
COc1ccccc1CCNCc1ccc(OC)c(OC)c1OC	5.62µM*	-3.7%	5.1%	1.9%	i
CCCCCCC(=O)N/N=C/c1c(O)n(CCCC)c(=S)[nH]c1=O	17.8µM*	0.9%	-5.4%	-3.5%	-2.9%
CCCCC(=O)N/N=C/c1c(O)n(CC)c(=S)[nH]c1=O	u	-3.5%	3.7%	-2.2%	i
CCC#N	x	x	x	1.4%	-5.9%
CC[C@H](C)[C@H](NC(=O)[C@@H](N)Cc1ccc(O)cc1)C(=O)NCC(=O)N[C@@H](CO)C(=O)N[C@@H](CCCN=C(N)N)C(N)=O	x	x	2.4%	-3.7%	-12.2%
COc1cc(/C=C2\C(=O)NC(=O)N(c3ccccc3)C2=O)c([N+](=O)[O-])cc1OC	65.3%	-5.8%	-3.4%	-3.9%	14.9%
COc1ccc2c3c1O[C@H]1[C@@H](O)C=C[C@H]4[C@@H](C2)NCC[C@@]341	x	x	x	-3.0%	x
COc1cccc([C@@]2(O)CCCCC2CN(C)C)c1 (stereo partly specified)	x	x	-0.6%	-6.2%	-5.0%
CC/C(CC(c1ccccc1)c1c(O)c2ccccc2oc1=O)=N\NC(N)=S (stereo unspecified)	u	6.0%	-5.8%	25.1µM*	-4.3%
